Reference: PubChem BioAssay (NCATS)
Results filed as inconclusive are left out. Unmarked numbers belong to inactive results. Unless noted, the call rests on the fitted dose curve.

assay: Cell Viability - Hek293 (AID 427;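 active means compounds whose dose-response curve shows a full or clear partial loss of cell viability, called from curve shape rather than a numeric limit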;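 further: cells exposed to compound for 40 hours at 37 °C before reading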); conditions: qHTS
How it was run: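 HEK293 cells in complete medium were exposed to compound for 40 hr at 37 °C, then cellular ATP was read by CellTiter-Glo luminescence. Data were normalized to DMSO (basal) and 100 uM tamoxifen (100% inhibition), and AC50 came from Hill fits.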
Potency means the concentration at half of the fitted maximal effect.

| Compound | Potency |
| --- | --- |
| O=C(O)c1c(Cl)cccc1Cl | > 92 µM |
| CC(=O)CC(C)C | > 92 µM |
| NC(=O)/N=N/C(N)=O | > 92 µM |
| O=C(Cl)c1cccc([N+](=O)[O-])c1 | > 92 µM |
| CCCCC(=O)N(C)C | > 92 µM |
| CSCCC=O | > 92 µM |
| CCCCC(C=O)CC (stereo not drawn) | > 92 µM |
| O=Cc1cccc(Br)c1 | > 92 µM |
| C=CCn1c(=O)n(CC=C)c(=O)n(CC=C)c1=O | > 92 µM |
| CCOc1cc(OCC)c(C(C)=O)cc1OCC | > 92 µM |
| CCC(C)=O | > 92 µM |
| O=C1OC(=O)c2c(Cl)c(Cl)c(Cl)c(Cl)c21 | > 92 µM |
| CC=O | > 92 µM |
| CCOc1ccccc1N | > 92 µM |
| Cc1ccc(C(C)(C)C)cc1 | > 92 µM |
| CC(N)CN (stereo not drawn) | > 92 µM |
| O=C1CCC(=O)O1 | > 92 µM |
| O=[N+]([O-])c1ccc(NCCO)c(OCCO)c1 | > 92 µM |
| ClCCl | > 92 µM |
| Cc1ccc(C)o1 | > 92 µM |

| Compound | Potency |
| --- | --- |
| NC(=S)NNC(N)=S | > 92 µM |
| Clc1ccc(Cl)c(Cl)c1Cl | > 92 µM |
| O=C(Cl)c1ccccc1[N+](=O)[O-] | > 92 µM |
| Nc1cccc(N)c1 | > 92 µM |
| CC(C)=C1CCC(C)CC1=O (stereo not drawn) | > 92 µM |
| Nc1ccc(F)cc1F | > 92 µM |
| COC(=O)CCC(=O)OC | > 92 µM |
| CCc1ccccc1 | > 92 µM |
| CC(=O)OCCC(C)C | > 92 µM |
| C[C@@H]1CC2(OC3C[C@@]4(C)C5=CC[C@H]6C(C)(C)C(O[C@@H]7OC[C@@H](O)[C@H](O)[C@H]7O)CC[C@@]67C[C@@]57CC[C@]4(C)C31)OC(O)C1(C)OC21 (stereo partly drawn) | > 92 µM |
| CC(=O)Nc1ccc(N)cc1 | > 92 µM |
| CN(C)c1cccc(O)c1 | > 92 µM |
| Nc1ccccc1S(=O)(=O)O | > 92 µM |
| C=CCOC(=O)CCCCCCCC | > 92 µM |
| CC(=O)CCc1ccccc1 | > 92 µM |
| c1ccsc1 | > 92 µM |
| NC(=O)c1ccccc1[N+](=O)[O-] | > 92 µM |
| O=C(O)/C=C/C(=O)O | > 92 µM |
| O=C(O)c1ccc(CO)o1 | > 92 µM |

assay: Cell Viability - HepG2 (AID 433); conditions: qHTS;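 further: potency for ATP loss meaning cytotoxicity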
How it was run: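 Cytotoxicity read as ATP loss (CellTiter-Glo luminescence) after 40 hr compound exposure of HepG2, 1500 cells/well, 37 °C. AC50 by Hill equation; 0% set by DMSO, 100% inhibition by 100 uM tamoxifen.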

| Compound | Potency |
| --- | --- |
| O=C(O)c1c(Cl)cccc1Cl | > 92 µM |
| CC(=O)CC(C)C | > 92 µM |
| NC(=O)/N=N/C(N)=O | > 92 µM |
| O=C(Cl)c1cccc([N+](=O)[O-])c1 | > 92 µM |
| CCCCC(=O)N(C)C | > 92 µM |
| CSCCC=O | > 92 µM |
| CCCCC(C=O)CC (stereo not drawn) | > 92 µM |
| O=Cc1cccc(Br)c1 | > 92 µM |
| C=CCn1c(=O)n(CC=C)c(=O)n(CC=C)c1=O | > 92 µM |
| CCOc1cc(OCC)c(C(C)=O)cc1OCC | > 92 µM |
| CCC(C)=O | > 92 µM |
| O=C1OC(=O)c2c(Cl)c(Cl)c(Cl)c(Cl)c21 | > 92 µM |
| CC=O | > 92 µM |
| CCOc1ccccc1N | > 92 µM |
| Cc1ccc(C(C)(C)C)cc1 | > 92 µM |
| CC(N)CN (stereo not drawn) | > 92 µM |
| O=C1CCC(=O)O1 | > 92 µM |
| O=[N+]([O-])c1ccc(NCCO)c(OCCO)c1 | > 92 µM |
| ClCCl | > 92 µM |
| Cc1ccc(C)o1 | > 92 µM |

| Compound | Potency |
| --- | --- |
| NC(=S)NNC(N)=S | > 92 µM |
| Clc1ccc(Cl)c(Cl)c1Cl | > 92 µM |
| O=C(Cl)c1ccccc1[N+](=O)[O-] | > 92 µM |
| Nc1cccc(N)c1 | > 92 µM |
| CC(C)=C1CCC(C)CC1=O (stereo not drawn) | > 92 µM |
| Nc1ccc(F)cc1F | > 92 µM |
| COC(=O)CCC(=O)OC | > 92 µM |
| CCc1ccccc1 | > 92 µM |
| CC(=O)OCCC(C)C | > 92 µM |
| C[C@@H]1CC2(OC3C[C@@]4(C)C5=CC[C@H]6C(C)(C)C(O[C@@H]7OC[C@@H](O)[C@H](O)[C@H]7O)CC[C@@]67C[C@@]57CC[C@]4(C)C31)OC(O)C1(C)OC21 (stereo partly drawn) | > 92 µM |
| CC(=O)Nc1ccc(N)cc1 | > 92 µM |
| CN(C)c1cccc(O)c1 | > 92 µM |
| Nc1ccccc1S(=O)(=O)O | > 92 µM |
| C=CCOC(=O)CCCCCCCC | > 92 µM |
| CC(=O)CCc1ccccc1 | > 92 µM |
| c1ccsc1 | > 92 µM |
| NC(=O)c1ccccc1[N+](=O)[O-] | > 92 µM |
| O=C(O)/C=C/C(=O)O | > 92 µM |
| O=C(O)c1ccc(CO)o1 | > 92 µM |
